HT1080-NT tox: kills 2HG-producing HT-1080-NT fibrosarcoma cells; HT-1080-NT fibrosarcoma viability, CellTiter-Glo ATP luminescence, 48 h; AID 686970; actives 1.6% (n = 360,000); Potency, µM (highest dose often 46.1 µM), without a hit: at the highest dose activity, negative = less viability, hits mostly cytotoxic;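 note: NT is the 2HG producing partner of a matched IDH1 knockdown line; 0% = DMSO-treated cells and -100% = media-only wells without cells; nearly all actives have a fitted effect of over 55% in size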
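Compounds were tested in concentration-response format on HT-1080-NT cells for 48 hours at 37 degrees C. Cell viability came from CellTiter-Glo luminescence; curves were classified by r2, response magnitude and activity.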
KB-V1 cytotox: KB-V1 MDR subline cytotoxicity. KB-V1 MDR cells viability, CellTiter-Glo, 72 h. Potency, µM (titrated, usually from 46.1 µM), hits mostly cytotoxic. actives 3.4% (n = 400,000). AID 1347076; note: nearly all actives have a fitted effect of over 60% in size
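Drug-selected KB-V1 cells, grown in DMEM lacking phenol red with 10% FBS, receive compound titrations; after three days at 37 degrees C, surviving cell ATP is quantified by CellTiter-Glo luminescence and responses normalized and curve-fitted.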
KB-3-1 tox: kills parental KB-3-1 adenocarcinoma cells | actives 1.4% (n = 400,000) | AID 1347075 | KB-3-1 viability, CellTiter-Glo ATP luminescence, 72 h | Potency, µM (titrated, usually from 46.1 µM), hits mostly cytotoxic; note: nearly all actives have a fitted effect of over 60% in size
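Parental KB-3-1 adenocarcinoma cells in phenol-red-free DMEM with 10% FBS were pin-treated with compounds at several concentrations, incubated 72 h at 37 °C, and viability read by CellTiter-Glo luminescence; concentration-effect curves were fitted after normalization.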
HT1080 IDH1KD tx: HT-1080 IDH1 knockdown cell toxicity (counter line); HT-1080 IDH1 knockdown viability, ATP luminescence, 48 h; Potency, µM (doses to about 46.1 µM), without a hit: at the highest dose activity, negative = toxicity, most hits filed as cytotoxic; actives 2% (n = 360,000); AID 686971;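 note: 0% = DMSO wells and -100% = cell-free medium wells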
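Knockdown cells (IDH1KD HT-1080) received compounds 2 h after plating at 750 cells/well and were kept 48 h at 37 °C in 5% FBS RPMI. A CellTiter-Glo luminescence read gave % activity for curve fitting.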
TDP1 cell noCPT: qHTS for Inhibitors of human tyrosyl-DNA phosphodiesterase 1 (TDP1): qHTS in cells in absence of CPT; DT40 Tdp1-/- hTDP1 cells, no CPT, ATP luminescence, 48 h; Potency, µM (doses to about 46.2 µM), for inactives: top-dose activity change, negative = growth inhibition, hits mostly inhibitors; actives 15% (n = 420,000); AID 686978, 2013; note: nearly all actives have a fitted effect of over 55% in size
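Stably hTDP1-transfected Tdp1-null chicken DT40 cells were treated with library compounds minus camptothecin and grown for at least 48 hr at 37 °C, after which cellular ATP was quantified by luminescence.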
TDP1 cell CPT: growth inhibition of DT40 Tdp1-/-;hTDP1 cells with camptothecin (screen for TDP1 inhibitors); chicken DT40 Tdp1-/-;hTDP1 cells + 20 nM CPT, ATP luminescence, 48 h; Potency, µM (doses to about 46.2 µM), without a hit: at the top dose activity change, negative = growth inhibition, usual class: inhibitors; actives 12% (n = 420,000); note: nearly all actives have a fitted effect of over 55% in size
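Chicken DT40 Tdp1-/- cells stably complemented with human TDP1 were seeded at 400 cells/well in medium containing 20 nM camptothecin, exposed to pin-transferred compounds, and grown at 37 °C for at least 48 hr. Viability was read as ATP luminescence.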
The depositor's hits bear a star; i = inactive; ? = inconclusive; nt = no result given; [ ] = another dose, or the depositor's remark. Most compounds without a hit are left out; they make up all but 19% or so of the library. Calls come from the whole dose curve; as a rule, active = well fitted curve in the direction sought with a large enough effect; inconclusive = small, poorly fitted or top-dose-only effect, or another doubt; inactive = no such curve, though single readings can be large; an effect the other way counts as inactive or inconclusive. Unless noted, % is set by controls: 0 for no effect and ±100 for the full control effect; potency is the fitted concentration of half-maximal effect.

SMILES	HT1080-NT tox	KB-V1 cytotox	KB-3-1 tox	HT1080 IDH1KD tx	TDP1 cell noCPT	TDP1 cell CPT
CCOc1ccc2oc(C(=O)N3CCN(c4ccccc4OCC)CC3)c(C)c2c1	4%	?	i	-3%	?	?
O=S(=O)(Nc1cccc(C(F)(F)F)c1)c1cnc[nH]1	5%	i	i	-1%	-20%	0%
CCC(C)NC(=O)Cn1c(=O)n(CC2CCC(C(=O)NC)CC2)c(=O)c2sccc21 (centres undefined)	nt	?	i	nt	-10%	0%
Cc1ccc([C@H]2C[C@@H](O)[C@H](n3cc(COC(=O)c4ccccc4)nn3)CN2C(=O)c2cccs2)cc1	-2%	i	i	-1%	26µM*	?
CN(CC(=O)Nc1ccc(Cl)c(C(F)(F)F)c1)C(=O)CCCc1nc2ccccc2c(=O)[nH]1	-3%	?	i	1%	12µM*	12µM*
O=C(NCCCc1nc2ccccc2n1Cc1ccccc1)C1CCCCC1	nt	i	i	nt	16µM*	18µM*
COc1ccc(C2=CC(=O)CC(c3ccc(F)cc3)C2)cn1 (centres undefined)	16%	i	i	9%	?	15µM*
Cc1oc(-c2ccccc2Cl)nc1CS(=O)CC(=O)N1CCN(c2ccccc2)CC1 (centres undefined)	-10%	i	i	-2%	-25%	-23%
Cc1ccccc1CSCCNC(=O)Nc1ccccc1	6%	i	i	8%	?	-29%
COc1ccc(C2C(C#N)=C(N)N(c3cccnc3)C3=C2C(=O)CC(C)(C)C3)cc1OC (centres undefined)	-1%	i	i	11%	?	23µM*
CC(=O)N1CCc2c(sc3c2c(=O)n(-c2ccccc2)c(=O)n3Cc2cccc(C(F)(F)F)c2)C1	nt	i	?	nt	18µM*	16µM*
O=C(Cc1c(F)cccc1Cl)Nc1ccccc1N1CCCCC1	-11%	i	?	-5%	?	16µM*
N#CC1C(=N)Cc2ccccc2-c2ccccc21 (centres undefined)	12µM*	15µM*	?	16µM*	21µM*	?
COc1cc(C(c2nnnn2C2CCCC2)N2CCc3ccccc3C2)ccc1O (centres undefined)	15%	?	i	16%	12µM*	?
CN1C(=O)/C(=N\OC(=O)c2ccccc2Cl)c2ccccc21	22%	i	i	12%	23µM*	23µM*
N#CC1=C(N)C(C#N)(C#N)[C@H](c2c(F)cccc2F)[C@H]2CC3(CC=C12)OCCO3	?	?	6.5µM*	10µM*	16µM*	?
Cc1ccc(S(=O)(=O)N(C)c2ccc(C(=O)NCC(c3ccco3)N3CCCC3)cc2)cc1 (centres undefined)	0%	i	i	-9%	16µM*	?
CCC(CC)C(=O)Nc1cccc(C(=O)Nc2ccc(S(N)(=O)=O)cc2)c1	-7%	i	i	2%	-11%	-6%
CC1c2ccccc2CN1NC(=O)c1ccc(Cl)c(S(N)(=O)=O)c1 (centres undefined)	nt	nt	nt	nt	5%	-2%
O=C(c1cccc(S(=O)(=O)NCCOc2ccccc2)c1)N1CCN(c2ncccn2)CC1	-18%	?	i	-21%	23µM*	26µM*
Cc1cc(C)c2c(N)c(C(=O)Nc3cccc(C)c3C)sc2n1	-12%	6.5µM*	?	?	16µM*	?
COCC(C)N=C1SCCN1Cc1ccccc1 (centres undefined)	24%	i	i	23%	-6%	-10%
Cc1[nH]c2ccccc2c1C1(O)C(=O)N(Cc2ccc3c(c2)OCO3)c2ccccc21 (centres undefined)	-11%	?	?	?	5.2µM*	3.3µM*
COc1ccc(/C=N/NC(=S)Nc2ccccc2)cc1COc1ccc(F)cc1	8%	i	i	1%	-104%	1%
Cn1c(SCc2ccccc2Br)nc2ccccc2c1=O	7%	?	?	4%	?	?
SMILES	HT1080-NT tox	KB-V1 cytotox	KB-3-1 tox	HT1080 IDH1KD tx	TDP1 cell noCPT	TDP1 cell CPT
C[C@H](O)Cc1cn(-c2cc3cc(C#Cc4ccsc4)ccc3oc2=O)nn1	-3%	i	i	0%	-3%	-11%
COc1ccccc1CNC(=O)C1(C)CCN1Cc1ccc(OC(F)(F)F)cc1 (centres undefined)	?	i	i	?	?	16µM*
COc1cc(S(=O)(=O)N2CCN(c3ccccn3)CC2)ccc1Br	-9%	?	i	-21%	-21%	-13%
COc1ccc(CNCCNC(=O)c2nonc2N)cc1OC	2%	i	i	2%	-19%	-1%
NC(=O)c1ccccc1OCC(=O)N1CCC(Cc2ccccc2)CC1	-3%	i	?	-21%	9.2µM*	7.3µM*
CCOC(=O)Nc1nnc(-c2cccc(OC)c2)s1	25%	i	i	17%	-24%	-25%
CCN1CCN(c2ccc(S(=O)(=O)N3CCOCC3)cc2NC(=O)c2ccc(Cl)cc2Cl)CC1	-2%	i	i	-13%	21µM*	?
Cc1cc(OCC(=O)Nc2ccncc2)c(C)cc1Br	1%	i	i	?	-17%	?
CC1CCCN(c2ccc(C(=O)OCC(=O)N3c4ccccc4Sc4ccccc43)cc2[N+](=O)[O-])C1 (centres undefined)	11%	i	i	6%	23µM*	18µM*
COc1ccc(N2CCN(Cc3csc(C)c3-c3ccc(C)cc3)CC2)cc1	?	i	i	-30%	?	?
Cc1cnn(CCC(=O)NNC(=S)NCC(C)C)c1	13%	i	i	23%	26µM*	?
CCN1C(=O)C(CC(=O)Nc2cccc(C(C)=O)c2)S/C1=N\c1ccccn1 (centres undefined)	-6%	i	i	-2%	?	?
C[C@H](NC(=O)c1nc[nH]c1C(=O)N[C@@H](CCCCNC(=O)OC(C)(C)C)C(=O)OC(C)(C)C)C(=O)OC(C)(C)C	-19%	i	i	-29%	?	?
Cc1cccc(-c2noc(CN(C(=O)c3ccc4c(c3)OCO4)C(C)C)n2)c1	-6%	i	i	-5%	?	18µM*
Cc1ccc(NC(=O)C(=O)NCc2ccc(/C=C(/C#N)C(=O)NCc3cccnc3)o2)cc1C	10%	?	i	1%	16µM*	?
COc1ccc(CNC(=O)/C(C#N)=C2\N=C(NC(=O)c3cccs3)c3ccccc32)cc1	-1%	i	i	-5%	?	26µM*
C(=C\c1ccccc1)/CN1CCN(C(c2cccc3ccccc23)c2nnnn2Cc2ccccc2)CC1 (centres undefined)	?	?	i	?	16µM*	16µM*
COc1ccc(CCC(=O)NCCS(=O)(=O)N2CCN(c3ccc(F)cc3)CC2)cc1	-1%	i	i	0%	?	-4%
OC(C[n+]1cccc(Br)c1)c1ccccc1 (centres undefined)	nt	?	?	nt	-17%	-12%
CC1(C(=O)Nc2ccc3[nH]ncc3c2)CCN1C(=O)C1(c2ccccc2)CC1 (centres undefined)	-10%	?	i	-4%	-17%	8.2µM*
COCC(=O)Nc1cc(C(=O)N2CCc3ccccc3C2)c2c(c1)nc(-c1ccncc1)n2C	nt	nt	nt	nt	-12%	2%[9.04 µM]

High-throughput results from PubChem BioAssay.
